Active and inactive are the calls of the source. No rule for the calls is given here.
Target: Pantothenate synthetase (Mycobacterium tuberculosis (strain ATCC 25618 / H37Rv)) (UniProt P9WIL5)
Assay: Coupled enzyme confirmation of inhibitors against recombinant Mtb PanC (AID 375);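 also: 0% = full reaction with vehicle and 100% = no enzyme background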
Conditions: coupled enzyme assay; at 10 µM, stronger effect = higher value

Sequence of Pantothenate synthetase (Mycobacterium tuberculosis (strain ATCC 25618 / H37Rv)) (P9WIL5 whole entry, looked up): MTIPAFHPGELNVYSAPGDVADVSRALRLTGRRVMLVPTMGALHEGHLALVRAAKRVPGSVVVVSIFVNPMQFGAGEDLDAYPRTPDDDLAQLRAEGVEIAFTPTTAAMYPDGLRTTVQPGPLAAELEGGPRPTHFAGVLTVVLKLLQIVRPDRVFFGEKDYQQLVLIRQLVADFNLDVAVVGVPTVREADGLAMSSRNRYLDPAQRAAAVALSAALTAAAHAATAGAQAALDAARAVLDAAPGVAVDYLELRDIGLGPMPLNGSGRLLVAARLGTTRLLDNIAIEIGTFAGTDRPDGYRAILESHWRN

Compound	inhibition
c1ccc(-c2nn3nnnc3c3ccccc23)cc1	4% (inactive)
Cc1ccc(NC(=O)CN(c2ccc3c(c2)OCO3)S(=O)(=O)c2c(C)n[nH]c2C)cc1	1% (inactive)
CCc1ccc(N(CC(=O)NC2CCCC2)S(=O)(=O)c2c(C)noc2C)cc1	1% (inactive)
COc1ccc(-c2nnc(SCC(=O)N3CCCCC3)o2)cc1OC	0% (inactive)
O=C1CCCc2c1cc(C(=O)NCc1ccco1)c(=O)n2-c1ccc(Cl)cc1	9% (inactive)
COc1ccc(S(=O)(=O)N2CCN(C3CCCCCCC3)CC2)cc1	1% (inactive)
Cc1nc(SCC(=O)Nc2ccccc2C(F)(F)F)c2c(=O)n(C)c(=O)n(C)c2n1	4% (inactive)
CCOC(=O)c1cn(CC)c2cc(N3CCOCC3)c(F)cc2c1=O	0% (inactive)
N/C(=N/O)c1nc(N2CCCC2)nc(N(c2ccccc2)c2ccccc2)n1	7% (inactive)
O=C(NCC(=O)N(Cc1cccs1)C(C(=O)NC1CCCC1)c1ccncc1)c1ccco1 (stereo not given)	4% (inactive)
Cc1ccc(N2C(N)=NC(N)=NC23CCCC3)c(C)c1	3% (inactive)
Cc1cc(NC(=O)COC(=O)c2cccc(S(=O)(=O)N3CCOCC3)c2)no1	1% (inactive)
COc1ccc(OC)c(S(=O)(=O)NCCC2=CCCCC2)c1	6% (inactive)
COC(=O)c1ccccc1OCC(=O)NC1CCCCC1	0% (inactive)
CSC1=C(C#N)C(c2ccc(Cl)cc2)C2=C(CC(C)(C)CC2=O)N1 (stereo not given)	2% (inactive)
O=C(c1ccc2c(c1)c(=O)oc1ccccc12)N1CCCCC1	6% (inactive)
CC1CCN(S(=O)(=O)c2cccc(C(=O)Nc3ccccn3)c2)CC1	0% (inactive)
COc1ccc(-c2nnc(SCC(=O)NC(C)c3ccccc3)o2)cc1 (stereo not given)	0% (inactive)
CC(=O)Nc1ccc(S(=O)(=O)N2CCN(C(=O)CCC3CCCC3)CC2)cc1	0% (inactive)
Cc1ccc(C(C)n2cc(C(=O)NCCN3CCN(C)CC3)nn2)cc1 (stereo not given)	0% (inactive)

Compound	inhibition
Cc1ccc(S(=O)(=O)N2CCCN(S(=O)(=O)C3CCS(=O)(=O)C3)CC2)cc1 (stereo not given)	2% (inactive)
COc1ccc(C(C)NC(=O)c2ccoc2C)cc1OC (stereo not given)	5% (inactive)
COc1ccc2c3c(c(=O)oc2c1OCC(N)=O)CCCC3	2% (inactive)
COc1ccc(-c2nn3c(-c4ccncc4)nnc3s2)cc1OC	0% (inactive)
COC(=O)C1=C(C)NC(=O)C1(NC(=O)CN1CCCC1=O)C(F)(F)F (stereo not given)	5% (inactive)
Cc1nc2scc(-c3ccco3)c2c(=O)n1/N=C/N(C)C	0% (inactive)
O=C(CN1CCN(c2cccc(Cl)c2)CC1)N1CCCC1	4% (inactive)
CCOc1cc2oc(=O)c3c(c2cc1Cl)CCC3	0% (inactive)
CCOC(=O)NC(c1ccccc1)C1CCCCC1=O (stereo not given)	0% (inactive)
CC(CCc1ccccc1)NC(=O)CSc1nc(N)cc(N)n1 (stereo not given)	0% (inactive)
CCOC(=O)C1CCN(CC(=O)Nc2c(C(=O)OC)[nH]c3ccc(Cl)cc23)CC1	5% (inactive)
Cc1cc(-c2ccccc2)nc(SCc2ccc(C(=O)O)o2)n1	0% (inactive)
CC(=O)N1CCN(C(C)=O)C1c1ccccc1	2% (inactive)
CCOC(=O)C(CCc1nnc(N)s1)C(=O)OCC	4% (inactive)
CSc1nc(=NC(C)=O)ss1	0% (inactive)
COc1ccc(C(=O)Nc2cccc(C)c2)cc1S(=O)(=O)N1CCOCC1	1% (inactive)
CCC(C)(C)n1nnnc1C(c1cc2cc(C)ccc2[nH]c1=O)N1CCCC1 (stereo not given)	8% (inactive)
COc1cccc(OCCn2ccnc2)c1	4% (inactive)
CCC(=O)OCCn1c(=O)c2cc3c(=O)n(CCOC(=O)CC)c(=O)c3cc2c1=O	0% (inactive)
Cc1cc(=O)n2nc(-c3ccccc3)sc2n1	0% (inactive)
